# This excerpt belongs to a sample that is enriched for the strongest signals.
# What was measured:
# Assay in all cases: glycan array binding signal (z-score within array); higher = stronger binding
# Conditions in all cases: glycan notation: IUPAC condensed, linker removed
# [1] = target: Fuc(a1-2)Gal(b1-4)GlcNAc(b1-2)Man(a1-3)[Fuc(a1-2)Gal(b1-4)GlcNAc(b1-2)Man(a1-6)]Man(b1-4)GlcNAc(b1-4)[Fuc(a1-6)]GlcNAc
# Summary of the method: (§1)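 The binding signal is a Z-score computed within each array. Data were drawn from 3228 arrays in the Consortium for Functional Glycomics database, restricted to those with a known protein sequence. Scores were averaged over arrays of the same protein sequence at different concentrations or buffers, and over linkers, and negative values can be taken as non-binding.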
# [2] = target: Fuc(a1-2)Gal(b1-4)[Fuc(a1-3)]GlcNAc(b1-2)[Fuc(a1-2)Gal(b1-4)[Fuc(a1-3)]GlcNAc(b1-4)]Man(a1-3)[Fuc(a1-2)Gal(b1-4)[Fuc(a1-3)]GlcNAc(b1-2)Man(a1-6)]Man(b1-4)GlcNAc(b1-4)GlcNAc
# Summary of the method: as §1
# [3] = target: Fuc(a1-3)[Gal3S(b1-4)]GlcNAc
# Summary of the method: as §1
# [4] = target: Fuc(a1-3)[Gal3S(b1-4)]GlcNAc6S
# Summary of the method: as §1
# [5] = target: Fuc(a1-3)[GalNAc(b1-4)]GlcNAc
# Summary of the method: as §1
# [6] = target: Gal(a1-3)Gal(b1-3)GlcNAc
# Summary of the method: as §1
# [7] = target: Gal(a1-3)Gal(b1-3)GlcNAc(b1-2)Man(a1-3)[Gal(a1-3)Gal(b1-3)GlcNAc(b1-2)Man(a1-6)]Man(b1-4)GlcNAc(b1-4)GlcNAc
# Summary of the method: as §1
# [8] = target: Gal(a1-3)Gal(b1-3)GlcNAc(b1-3)GalNAc
# Summary of the method: as §1
# [9] = target: Gal(a1-4)GlcNAc
# Summary of the method: as §1
# [10] = target: Gal(b1-2)Gal
# Summary of the method: as §1
# [11] = target: Gal(b1-3)GlcNAc(a1-6)Gal(b1-4)GlcNAc
# Summary of the method: as §1
# [12] = target: Gal(b1-3)GlcNAc(b1-2)Man(a1-3)[Gal(b1-3)GlcNAc(b1-2)Man(a1-6)]Man(b1-4)GlcNAc(b1-4)GlcNAc
# Summary of the method: as §1
# [13] = target: Gal(b1-3)GlcNAc(b1-3)Gal(b1-4)GlcNAc(b1-2)Man(a1-3)[Gal(b1-3)GlcNAc(b1-3)Gal(b1-4)GlcNAc(b1-2)Man(a1-6)]Man(b1-4)GlcNAc(b1-4)GlcNAc
# Summary of the method: as §1
# [14] = target: Gal(b1-3)GlcNAc(b1-3)GalNAc
# Summary of the method: as §1
# [15] = target: Gal(b1-4)GlcNAc(b1-2)Man(a1-3)Man(b1-4)GlcNAc(b1-4)GlcNAc
# Summary of the method: as §1
# [16] = target: Gal(b1-4)GlcNAc(b1-2)Man(a1-3)[Man(a1-6)]Man(b1-4)GlcNAc(b1-4)GlcNAc
# Summary of the method: as §1
# [17] = target: Gal(b1-4)GlcNAc(b1-2)[Gal(b1-4)GlcNAc(b1-4)]Man(a1-3)[GlcNAc(b1-4)][Gal(b1-4)GlcNAc(b1-2)Man(a1-6)]Man(b1-4)GlcNAc(b1-4)GlcNAc
# Summary of the method: as §1
# [18] = target: Gal(b1-4)GlcNAc(b1-3)Gal(b1-4)GlcNAc(b1-2)Man(a1-3)[Gal(b1-4)GlcNAc(b1-3)Gal(b1-4)GlcNAc(b1-2)Man(a1-6)]Man(b1-4)GlcNAc(b1-4)GlcNAc
# Summary of the method: as §1
# [19] = target: Gal(b1-4)GlcNAc(b1-3)Gal(b1-4)GlcNAc(b1-2)[Gal(b1-4)GlcNAc(b1-3)Gal(b1-4)GlcNAc(b1-6)]Man(a1-6)[Gal(b1-4)GlcNAc(b1-3)Gal(b1-4)GlcNAc(b1-2)Man(a1-3)]Man(b1-4)GlcNAc(b1-4)GlcNAc
# Summary of the method: as §1
# [20] = target: GalNAc(a1-3)GalNAc(b1-3)Gal(a1-4)Gal(b1-4)GlcNAc
# Summary of the method: as §1
# [21] = target: GalNAc(b1-4)Gal(b1-4)Glc
# Summary of the method: as §1
# [22] = target: GalNAc(b1-4)GlcNAc(b1-3)GalNAc(b1-4)GlcNAc
# Summary of the method: as §1
# [23] = target: GalNAc(b1-4)GlcNAc6S
# Summary of the method: as §1
# [24] = target: GalNAc3S(b1-4)GlcNAc3S
# Summary of the method: as §1
# [25] = target: Glc(a1-4)Glc
# Summary of the method: as §1
# [26] = target: Glc(a1-4)Glc(a1-4)Glc(a1-4)Glc
# Summary of the method: as §1
# [27] = target: GlcNAc(b1-3)Gal(b1-3)GalNAc
# Summary of the method: as §1
# [28] = target: GlcNAc(b1-3)Gal(b1-4)GlcNAc(b1-2)Man(a1-3)[GlcNAc(b1-3)Gal(b1-4)GlcNAc(b1-2)Man(a1-6)]Man(b1-4)GlcNAc(b1-4)GlcNAc
# Summary of the method: as §1
# [29] = target: GlcNAc(b1-3)Gal(b1-4)GlcNAc(b1-3)Gal(b1-4)GlcNAc(b1-2)[GlcNAc(b1-3)Gal(b1-4)GlcNAc(b1-3)Gal(b1-4)GlcNAc(b1-6)]Man(a1-6)[GlcNAc(b1-3)Gal(b1-4)GlcNAc(b1-3)Gal(b1-4)GlcNAc(b1-2)Man(a1-3)]Man(b1-4)GlcNAc(b1-4)[Fuc(a1-6)]GlcNAc
# Summary of the method: as §1
# [30] = target: GlcNAc(b1-3)Gal(b1-4)GlcNAc(b1-3)[GlcNAc(b1-3)Gal(b1-4)GlcNAc(b1-3)]GalNAc
# Summary of the method: as §1
# [31] = target: GlcNAc(b1-3)[GlcNAc(b1-6)]GalNAc
# Summary of the method: as §1
# [32] = target: GlcNAc(b1-6)Gal(b1-4)GlcNAc
# Summary of the method: as §1
# [33] = target: Kdn(a2-3)Gal(b1-3)GalNAc
# Summary of the method: as §1
# [34] = target: Kdn(a2-3)Gal(b1-4)GlcNAc
# Summary of the method: as §1
# [35] = target: Man(a1-2)Man(a1-3)[Man(a1-6)]Man(a1-6)[Man(a1-2)Man(a1-3)]Man(b1-4)GlcNAc(b1-4)GlcNAc
# Summary of the method: as §1
# [36] = target: Neu5Ac(a2-3)Gal
# Summary of the method: as §1
# [37] = target: Neu5Ac(a2-3)Gal(b1-3)GlcNAc(b1-2)Man(a1-3)[Neu5Ac(a2-3)Gal(b1-3)GlcNAc(b1-2)Man(a1-6)]Man(b1-4)GlcNAc(b1-4)GlcNAc
# Summary of the method: as §1
# [38] = target: Neu5Ac(a2-3)Gal(b1-3)GlcNAc(b1-3)Gal(b1-3)GlcNAc
# Summary of the method: as §1
# [39] = target: Neu5Ac(a2-3)Gal(b1-3)[Fuc(a1-4)]GlcNAc
# Summary of the method: as §1
# [40] = target: Neu5Ac(a2-3)Gal(b1-4)GlcNAc(b1-2)Man
# Summary of the method: as §1
# [41] = target: Neu5Ac(a2-3)Gal(b1-4)GlcNAc(b1-2)[Neu5Ac(a2-3)Gal(b1-4)GlcNAc(b1-4)]Man(a1-3)[GlcNAc(b1-4)][Neu5Ac(a2-3)Gal(b1-4)GlcNAc(b1-2)[Neu5Ac(a2-3)Gal(b1-4)GlcNAc(b1-6)]Man(a1-6)]Man(b1-4)GlcNAc(b1-4)GlcNAc
# Summary of the method: as §1
# [42] = target: Neu5Ac(a2-3)Gal(b1-4)GlcNAc(b1-3)Gal(b1-3)GlcNAc
# Summary of the method: as §1
# [43] = target: Neu5Ac(a2-3)Gal(b1-4)GlcNAc(b1-3)Gal(b1-4)GlcNAc
# Summary of the method: as §1
# [44] = target: Neu5Ac(a2-3)Gal(b1-4)GlcNAc(b1-3)Gal(b1-4)[Fuc(a1-3)]GlcNAc
# Summary of the method: as §1
# [45] = target: Neu5Ac(a2-3)Gal(b1-4)GlcNAc6S
# Summary of the method: as §1
# [46] = target: Neu5Ac(a2-3)Gal(b1-4)[Fuc(a1-3)]GlcNAc
# Summary of the method: as §1
# [47] = target: Neu5Ac(a2-3)GalNAc(b1-4)GlcNAc
# Summary of the method: as §1
# [48] = target: Neu5Ac(a2-6)Gal(b1-4)GlcNAc
# Summary of the method: as §1
# [49] = target: Neu5Ac(a2-6)Gal(b1-4)GlcNAc(b1-2)Man(a1-3)[Neu5Ac(a2-3)Gal(b1-4)GlcNAc(b1-2)Man(a1-6)]Man(b1-4)GlcNAc(b1-4)GlcNAc
# Summary of the method: as §1
# [50] = target: Neu5Ac(a2-6)Gal(b1-4)GlcNAc(b1-3)Gal(b1-3)GlcNAc
# Summary of the method: as §1
# [51] = target: Neu5Ac(a2-6)Gal(b1-4)GlcNAc(b1-3)Gal(b1-4)GlcNAc(b1-3)Gal(b1-4)GlcNAc(b1-2)Man(a1-3)[Neu5Ac(a2-6)Gal(b1-4)GlcNAc(b1-3)Gal(b1-4)GlcNAc(b1-3)Gal(b1-4)GlcNAc(b1-2)Man(a1-6)]GalNAc
# Summary of the method: as §1
# [52] = target: Neu5Ac(a2-6)GlcNAc(b1-4)GlcNAc(b1-4)GlcNAc
# Summary of the method: as §1
# [53] = target: Neu5Ac(a2-8)Neu5Ac
# Summary of the method: as §1
# [54] = target: Neu5Ac(a2-8)Neu5Ac(a2-8)Neu5Ac
# Summary of the method: as §1
binder,measurement,setting,value
SAOUHSC 00176 (Staphylococcus aureus) (protein) MSKILKCITLAVVMLLIVTACGPNRSKEDIDKALNKDNSKDKPNQLTMWVDGDKQMAFYKKITDQYTKKTGIKVKLVNIGQNDQLENISLDAPAGKGPDIFFLAHDNTGSAYLQGLAAEIKLSKDELKGFNKQALKAMNYDNKQLALPAIVETTALFYNKKLVKNAPQTLEEVEANAAKLTDSKKKQYGMLFDAKNFYFNYPFLFGNDDYIFKKNGSEYDIHQLGLNSKHVVKNAERLQKWYDKGYLPKAATHDVMIGLFKEGKVGQFVTGPWNINEYQETFGKDLGVTTLPTDGGKPMKPFLGVRGWYLSEYSKHKYWAKDLMLYITSKDTLQKYTDEMSEITGRVDVKSSNPNLKVFEKQARHAEPMPNIPEMRQVWEPMGNASIFISNGKNPKQALDEATNDITQNIKILHPSQNDKKGD,glycan array binding signal (z-score),[1],0.688
same,glycan array binding signal (z-score),[2],0.546
same,glycan array binding signal (z-score),[3],-0.097
same,glycan array binding signal (z-score),[4],-0.175
same,glycan array binding signal (z-score),[5],-0.119
same,glycan array binding signal (z-score),[6],-0.106
same,glycan array binding signal (z-score),[7],0.584
same,glycan array binding signal (z-score),[8],-0.107
same,glycan array binding signal (z-score),[9],-0.034
same,glycan array binding signal (z-score),[10],-0.068
same,glycan array binding signal (z-score),[11],-0.122
same,glycan array binding signal (z-score),[12],1.06
same,glycan array binding signal (z-score),[13],-0.007
same,glycan array binding signal (z-score),[14],-0.105
same,glycan array binding signal (z-score),[15],-0.068
same,glycan array binding signal (z-score),[16],1.03
same,glycan array binding signal (z-score),[17],0
same,glycan array binding signal (z-score),[18],0.017
same,glycan array binding signal (z-score),[19],0.619
same,glycan array binding signal (z-score),[20],-0.027
same,glycan array binding signal (z-score),[21],0.067
same,glycan array binding signal (z-score),[22],-0.092
same,glycan array binding signal (z-score),[23],-0.057
same,glycan array binding signal (z-score),[24],-0.084
same,glycan array binding signal (z-score),[25],4.5
same,glycan array binding signal (z-score),[26],23.6
same,glycan array binding signal (z-score),[27],-0.061
same,glycan array binding signal (z-score),[28],-0.101
same,glycan array binding signal (z-score),[29],-0.059
same,glycan array binding signal (z-score),[30],-0.02
same,glycan array binding signal (z-score),[31],-0.149
same,glycan array binding signal (z-score),[32],-0.124
same,glycan array binding signal (z-score),[33],-0.129
same,glycan array binding signal (z-score),[34],-0.143
same,glycan array binding signal (z-score),[35],-0.172
same,glycan array binding signal (z-score),[36],-0.179
same,glycan array binding signal (z-score),[37],1.08
same,glycan array binding signal (z-score),[38],-0.055
same,glycan array binding signal (z-score),[39],-0.157
same,glycan array binding signal (z-score),[40],0.473
same,glycan array binding signal (z-score),[41],-0.073
same,glycan array binding signal (z-score),[42],-0.09
same,glycan array binding signal (z-score),[43],0.002
same,glycan array binding signal (z-score),[44],-0.015
same,glycan array binding signal (z-score),[45],-0.027
same,glycan array binding signal (z-score),[46],-0.132
same,glycan array binding signal (z-score),[47],-0.141
same,glycan array binding signal (z-score),[48],-0.148
same,glycan array binding signal (z-score),[49],-0.114
same,glycan array binding signal (z-score),[50],-0.079
same,glycan array binding signal (z-score),[51],0.358
same,glycan array binding signal (z-score),[52],2.56
same,glycan array binding signal (z-score),[53],-0.022
same,glycan array binding signal (z-score),[54],-0.055

# Source: the supplement of paper PMC8728848
